PrP UTR inh – suppresses PrP 5' UTR mRNA reporter expression; cell-based PrP 5' UTR mRNA reporter, plate reader; inhibition, % (test concentration not listed); hit rate 0.35% among 340,000; AID 488862; in the data active = inhibition above about 52%; note: 0 = median of the neutral control wells
PriA SSB inh – K. pneumoniae PriA-SSBct interaction inhibition. AlphaScreen SSBct-PriA binding, biotinylated peptide. inhibition, % at 33 µM. hit rate 0.6% among 430,000. AID 1272365; in the data active = inhibition mostly above about 37%, no sharp cut-off; inactive = mostly below about 20%;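 note: plate controls were negative control peptide for no effect and reference peptide for full effect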
Vc quorum ag – quorum light induction in luxS cqsA deficient V. cholerae; V. cholerae BH1578 lux reporter, luminescence, 6 h; activation, % at 18.7 µM; hit rate 0.16% among 350,000; in the data active = activation mostly above about 9.7%, no sharp cut-off; inconclusive = no clear call, values can overlap the other calls; inactive = mostly below about 3.7%
PfHsp40 yeast – rescue of PfHsp40-mediated yeast toxicity; S. cerevisiae expressing PfHsp40, growth rescue, ATP luminescence; growth rescue, % at 12.5 µM; hit rate 0.68% among 340,000; in the data active = growth rescue above about 28%, passing the limit was not always enough; inconclusive = no clear call, values can overlap the other calls;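 note: yeast W303a lacking pdr1 and pdr3 grown in galactose medium; growth measured after three days at 30 °C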
PrPC surface inh – cell surface PrPC inhibition, primary TR-FRET screen; TR-FRET read-out; inhibition, % at 13.8 µM; hit rate 0.43% among 370,000; in the data active = inhibition above about 24%; note: 0% = median of the test wells and 100% = reference compound wells
3CLpro inhibitor – SARS-CoV 3CLpro protease inhibition. inhibition, % at 6 µM. hit rate 0.14% among 290,000. recombinant SARS-CoV 3CLpro, quenched FRET peptide cleavage; in the data active = inhibition above about 12%
* hit, by the source's call; i = inactive; ? = inconclusive; . = not tested or not shown; ! = not active in a repeat. An excerpt weighted towards active compounds, which were near 1.6% of everything screened.

SMILES | PrP UTR inh | PriA SSB inh | Vc quorum ag | PfHsp40 yeast | PrPC surface inh | 3CLpro inhibitor
Cc1cccc(-n2nc3c(c2NC(=O)c2ccc(Cl)c([N+](=O)[O-])c2)CS(=O)C3)c1C (configuration not stated) | . | 10 | . | . | . | .
O=C(Nc1nnc(-c2ccc3c(c2)OCCO3)o1)C1CCN(S(=O)(=O)c2cccs2)CC1 | . | -9 | . | . | . | .
COc1cccc(NC(=O)CSc2ccc3ccccc3n2)c1 | . | -1 | . | . | . | .
COC(=O)c1cc(NS(=O)(=O)c2ccc(N3CCC(C)CC3)c([N+](=O)[O-])c2)cc(C(=O)OC)c1 | -2 | 56* | -1 | 1 | 5 | 4
COc1cc(NC(=O)COC(=O)CNC(=O)c2ccc(C)cc2)c(C)cc1[N+](=O)[O-] | -9 | -5 | i | 86* | -2 | 2
O=S(=O)(NC1c2cccc3cccc(c23)C1N1CCNCC1)c1ccccc1 (configuration not stated) | -7 | 20 | i | 2 | -10 | -2
CC1=CC(=C2C(=O)c3ccccc3C2=O)C=C(C)N1C | -48 | -5 | i | 1 | -29 | 1
c1ccc(-c2nnc(NC3=NCCC3)o2)cc1 | -16 | -9 | -1 | -2 | -3 | 2
CCOC(=O)Cc1csc(NC(=O)C(c2ccccc2)c2ccccc2)n1 | . | 7 | . | . | . | .
CCn1c2ccccc2c2cc(Nc3cc(C)nc4ncnn34)ccc21 | 68* | 2 | 0 | 8 | 21 | 2
O=C(NCCn1ccnc1-c1ncccn1)c1ccc(S(=O)(=O)N2CCOCC2)cc1 | . | 92* | . | . | . | .
O=C(NC1CCCCC1)N1CCc2ncncc2C1 | . | -15 | . | . | . | .
O=C(Nc1ccccc1)Nc1nc(C(=O)O)cs1 | . | 63* | . | . | . | .
CCC(NC(=S)NCc1ccc(F)cc1)c1ccc(C(C)C)cc1 (configuration not stated) | -23 | 0 | -1 | 472* | 7 | 6
COC(=O)N1CCC(CNC(=O)C(=O)Nc2cccc(N3CCCC3=O)c2)CC1 | . | 7 | . | . | . | .
CCCCCc1cc(O)c2c(C)cc(=O)oc2c1 | -23 | -9 | i | 56* | -1 | 4
CCCCCCSCc1ccc(O)c2ncccc12 | . | 83* | . | . | . | .
Cc1nc(SCc2ccccc2F)[nH]c(=O)c1CC(=O)NC1CC1 | . | 2 | . | . | . | .
CCCC(=O)N1CCN(c2ccc(NC(=O)c3ccc([N+](=O)[O-])o3)cc2Cl)CC1 | -61 | 6 | -1 | ? | 40* | 5
COc1ccc(CCNc2nccn(-c3cccc(Cl)c3C)c2=O)cc1OC | . | 32* | . | . | . | .
O=C(NC(=S)NC1CCCCCC1)c1cncc(Br)c1 | -30 | -9 | 0 | 33* | -1 | -1
Cc1ccc(C(N)=NOC(=O)N2c3ccccc3Sc3ccccc32)cc1 | . | 57* | . | . | . | .
CN(C)CCCN(C(=O)c1ccc2ccccc2c1)c1nc2cc3c(cc2s1)OCO3 | 3 | 29 | i | 1 | -27 | 3
N=C(N)SCCO | . | -12 | . | . | . | .
Clc1ccc(OCc2nc3ccccc3[nH]2)cc1 | -64 | -9 | i | 1 | 1 | 0
SMILES | PrP UTR inh | PriA SSB inh | Vc quorum ag | PfHsp40 yeast | PrPC surface inh | 3CLpro inhibitor
CC(=O)Nc1ccc(Nc2cc(C(C)C)nc3c(-c4ccccc4)c(C)nn23)cc1 | -15 | -11 | -3 | 97* | 3 | 0
C#CCNS(=O)(=O)c1ccc(F)cc1Br | 5 | -12 | 0 | -1 | 4 | .
CCN1CCN(C(c2ccc(C(F)(F)F)cc2)c2ccc3cccnc3c2O)CC1 (configuration not stated) | 4 | 44 | 1 | 60* | 8 | 0
CC(=NNC(=S)Nc1ccc(C)cc1)c1cc2ccccc2o1 | . | 38* | . | . | . | .
CC(=O)Nc1ccc(C(=O)NCCNS(C)(=O)=O)cc1 | . | -8 | . | . | . | .
CC(=O)CCC1C2C(O)C(C(C)C)C(OC(=O)/C=C/c3ccccc3)CC12C (configuration not stated) | -44 | -3 | 0 | 2 | 5 | .
Nc1ccccc1Nc1cc(-c2cccc(Cl)c2)nn1-c1ccccc1 | -21 | 58* | -3 | 0 | -2 | 4
CCCCSc1nc(C)cc(SCC(=O)N/N=C/c2cccc(OC)c2O)n1 | 17 | . | 6 | 104* | 9 | 4
CCCC(=O)Nc1ccc(C(=O)NNC(=S)NC(=O)c2cccs2)cc1 | -23 | -9 | -2 | 3 | -4 | 0
Cc1cc(OC2CN(S(=O)(=O)CCCOc3ccccc3)C2)cc(=O)o1 | . | -7 | . | . | . | .
CCC(=O)N1CCN(c2cc(N3CCCC3)c(F)cc2[N+](=O)[O-])CC1 | -11 | -2 | i | 1 | -16 | .
O=C(Nc1nc2c(s1)COCC2)c1ccc(=O)[nH]c1 | . | -15 | . | . | . | .
O=C(CCN1C(=O)c2ccccc2S1(=O)=O)Nc1nc2ccccc2s1 | . | 3 | . | . | . | .
O=C(CSc1cccc2cccnc12)N1CCCC1 | -7 | 79* | i | 5 | -6 | 2
CC(C)=NNc1nc2ccccc2[nH]1 | . | 69* | . | . | . | .
CCCCNC(=O)COC(=O)c1ccc(NC(C)=O)cc1 | -22 | -37 | 0 | 1 | -4 | 1
N#Cc1nc(COc2ccc(Cl)cc2)oc1NCc1ccc2c(c1)OCO2 | -8 | -5 | . | 3 | -1 | 4
Brc1ccc(OCc2nc(-c3ccccn3)n[nH]2)cc1 | -31 | 86* | i | 0 | -3 | 4
CCOC(=O)C1=NN(c2ccccc2)C(=O)C1 | -67 | 1 | i | 113* | -3 | 2
COc1ccc(C(=O)CSc2nccn(-c3cccc4ccccc34)c2=O)cc1 | . | 14 | . | . | . | .
CCCNC(=O)c1nnsc1S(=O)(=O)c1ccc(Cl)cc1 | 10 | -19 | 0 | 120* | 5 | 4
O=C(CNCc1ccccn1)Nc1cc(S(=O)(=O)N2CCCCC2)ccc1Cl | 10 | 41* | 0 | -1 | 1 | -1
O=C(Cc1cccs1)Nc1ccc(N2CCOCC2)cc1 | -24 | -2 | 0 | 35* | 3 | -4
O=C(/C=C/c1cccs1)Nc1nnc(C2CCCO2)o1 (configuration not stated) | . | 5 | . | . | . | .
Cc1ccc(S(=O)(=O)N2CCCCC2C(=O)Nc2nc(-c3ccccn3)cs2)cc1 (configuration not stated) | . | 65* | . | . | . | .
SMILES | PrP UTR inh | PriA SSB inh | Vc quorum ag | PfHsp40 yeast | PrPC surface inh | 3CLpro inhibitor
CC(C)[C@H]1C=C(C(=O)O)O[C@@H](OCCCCO)C1 | -5 | -7 | i | 56* | -9 | .
CCOC(=O)C(CC)Sc1ncnc2c1cnn2-c1ccc(Cl)cc1 (configuration not stated) | . | -11 | . | . | . | .
Nc1nc(-c2ccccc2)c(-c2ccc([N+](=O)[O-])cc2)s1 | -9 | -8 | i | 233* | 5 | 6
Cc1csc(N2CCCC2c2nc3cc(C(F)(F)F)ccc3n2CCOCCO)n1 (configuration not stated) | -2 | 48* | i | -1 | 6 | .
O=C(Nc1nc(-c2ccccn2)cs1)c1ccc([N+](=O)[O-])o1 | -7 | 51* | 0 | 1 | -1 | -4
COc1ccc(NC(=O)c2oc3ccccc3c2NC(=O)c2ccccc2I)c(OC)c1 | . | -17 | . | . | . | .
O=C(/C=C/c1ccc(Br)o1)/C=C/c1ccc(Br)o1 | . | 39* | . | . | . | .
COc1cccc(-n2ccnc2SCC(=O)Nc2ccccc2F)c1 | -11 | 33 | 0 | 1 | -2 | 7
